Results from PubChem BioAssay AID540267 (National Center for Advancing Translational Sciences (NCATS), 2011).
Hit rate of the full screen: of about 340,000 compounds, about 530 (0.16%) were called active. Another 2% or so got no clear call; they are omitted. No stated cut-off is given here; in the data, active means activity change below about -80%; inconclusive means between about -30% and that limit; inactive means weaker than that. Shown is part of a subset that was picked to be rich in actives.

Assay: Small Molecules that selectively kill Giardia lamblia: qHTS;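 further: parasites exposed to compound for two days anaerobically before the ATP read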
Conditions: Giardia lamblia trophozoite viability; at 7.66 µM; active compounds read low
Text: Giardia lamblia is a human pathogen afflicting impoverished nations, and the most common cause of outbreaks of diarrhea in the United States. Giardia has been classified by the CDC as a category B bioterrorism organism. The favored anti giardiasis drugs in the US are metronidazole or tinidazole, compounds that have undesirable side effects. Moreover, increasing resistance to drug regimes and recurrence are a concern. It is thus clear that alternative drug treatments are needed.
In a collaboration between the University of Maryland, College Park and the NIH Chemical Genomics Center, a bioluminescence Giardia viability assay based on the trophozoites' ATP content was developed. This assay is suitable for high throughput screening, and miniaturized the assay for compound screening in 1536-well plates. The goal of the project is to screen the Molecular Libraries Small Molecule Repository (MLSMR) for compounds that selectively kill Giardia trophozoites.
NIH Chemical Genomics Center [NCGC]
NIH Molecular Libraries Probe Centers Network [MLPCN]
Assay Submitter (PI): Osnat Herzberg, University of Maryland, College Park, MD.
1. Dispense 2 ul/well media
2. Dispense 23 nl/well compounds
3. Dispense 4 ul/well Giardia trophozoites at a concentration of 100 cells/well
4. Incubate 48 hrs at 37 deg C anaerobically
5. Dispense 4 ul/well ATPLite 1-Step Luminescence assay kit
6. Incubate 15-30 min at room temperature
7. Read luminescence signal on ViewLux plate reader
On the % scale 0 is the no-effect control and ±100 the full control effect.

| Compound | activity change |
| --- | --- |
| O=C(NCc1ccccn1)[C@]1(C(F)(F)F)C[C@H](CCc2ccccc2)CCCO1 | -0.242% (inactive) |
| CC(C)C(=O)N1c2ccccc2NC2=C(C(=O)CCC2)C1c1ccc(N(C)C)cc1 (stereo not drawn) | 1.62% (inactive) |
| COc1ccc(S(=O)(=O)N2CCOCC2)cc1NC(=O)Cc1c(F)cccc1Cl | 0.481% (inactive) |
| COC(=O)c1ccc(OCC(O)CN(CCO)CC(O)Cn2ccc3ccccc32)cc1 (stereo not drawn) | 8.7% (inactive) |
| O=C(Nc1cccc([N+](=O)[O-])c1)c1ccc2c(c1)OCO2 | 7.08% (inactive) |
| CC1C/C(=N/NC(=O)c2cccs2)CC(C)(C)C1 (stereo not drawn) | 4.93% (inactive) |
| CCOc1ccc(S(=O)(=O)N2CCN=C2Cc2ccccc2)cc1C | -28.6% (inactive) |
| CCOc1ccc(N(C)Cc2cc(=O)oc3ccc(OC)cc23)cc1 | 0.548% (inactive) |
| O=C(c1ccco1)N(Cc1cccs1)c1ccc(O)cc1 | -7.42% (inactive) |
| Cc1nnc(SC(C(=O)Nc2cc(Cl)cc(Cl)c2)c2ccccc2)[nH]c1=O (stereo not drawn) | 24.1% (inactive) |
| COc1ccc(-c2nc(=N)sn2-c2ccccc2)cc1 | 5% (inactive) |
| CC(C)Cn1c(N)c(C(=O)COC(=O)C2CCCN2C(=O)c2cccs2)c(=O)n(C)c1=O (stereo not drawn) | 20.2% (inactive) |
| COc1ccc(C(=O)Nc2cccc(NC(=O)c3ccc(OC)cc3OC)n2)c(OC)c1 | -19% (inactive) |
| O=C(Nc1ccc(Br)cn1)c1ccc([N+](=O)[O-])cc1Cl | -28.4% (inactive) |
| Cc1ccc(N2C(=O)C3C(c4ccccc4)(C2=O)C3(c2ccccc2)c2ccccc2)cc1 (stereo not drawn) | 6.33% (inactive) |
| Oc1ccc(Cl)cc1C1C=C(c2ccc3c(c2)OCO3)NC(c2ccc(F)c(Br)c2)N1 (stereo not drawn) | -24.8% (inactive) |
| COC(=O)C1=C(C(=O)c2ccc(C)cc2)C(c2ccccc2)n2nnnc2N1 (stereo not drawn) | 2.03% (inactive) |
| O=C(N/N=C/c1ccc([N+](=O)[O-])o1)c1cn(-c2ccccc2)nc1-c1ccc(F)cc1 | -93% (active) |
| COC(=O)CSc1nnc(NC(=O)CCc2ccccc2)s1 | -28.2% (inactive) |
| CN(c1ccc2nc3ccccc3c(=O)n2n1)C1CCCCC1 | -82.4% (active) |

| Compound | activity change |
| --- | --- |
| COC(=O)C1=C(C)N(C)C(=S)NC1c1ccccc1 (stereo not drawn) | -6.21% (inactive) |
| N#Cc1c(N)nc2c(c1N)CC(C(F)(F)F)O2 (stereo not drawn) | -7.55% (inactive) |
| CCC1(C)Cc2c(sc3[nH]c(=S)n(Cc4ccccc4)c(=O)c23)CO1 (stereo not drawn) | -14.6% (inactive) |
| O=C(Nc1ccc(Br)cn1)c1ccc([N+](=O)[O-])o1 | -87.6% (active) |
| CCCN1CCC(=O)N(C(CSc2ccc(OC)cc2)Cc2ccccc2)CC1 (stereo not drawn) | -25.3% (inactive) |
| Brc1nc2ncnc(NCc3ccco3)c2[nH]1 | -4.89% (inactive) |
| O=C(Nc1cccc(O)c1)c1ccc(C(=O)c2ccccc2)o1 | -8.06% (inactive) |
| O=C1C[C@@H](c2ccc3ccccc3c2)N1S(=O)(=O)c1ccccc1[N+](=O)[O-] | 0.869% (inactive) |
| COc1ccc(C2Nc3ccc(NC(=O)COC(C)=O)cc3C(=O)N2Cc2ccccc2)cc1COc1ccc(NC(C)=O)cc1 (stereo not drawn) | 26.7% (inactive) |
| COc1ccc(C2CC(O)(c3ccccc3)Oc3cc(C)cc(C)c32)cc1 (stereo not drawn) | -2.28% (inactive) |
| O=C(CN1C(=O)NC2(CCCCCC2)C1=O)NCc1cccs1 | -9.8% (inactive) |
| COc1ccc(S(=O)(=O)N2CCC(C(=O)OCC(=O)c3ccccc3)CC2)cc1[N+](=O)[O-] | -0.271% (inactive) |
| C=CCSc1nnc(N2C(=O)C(O)=C(C(=O)c3ccco3)C2c2ccc(F)cc2)s1 (stereo not drawn) | -13.6% (inactive) |
| COc1cccc(/C=N\Nc2nncc(-c3ccccc3)n2)c1 | 5.7% (inactive) |
| C[C@H](NC(=O)C1CCN(S(=O)(=O)c2ccccc2)CC1)C(=O)NCc1ccccc1 | 10.6% (inactive) |
| Cc1ccc2ccc3c(c2n1)NS(=O)(=O)c1ccccc1-3 | -5.37% (inactive) |
| CCN(CC)S(=O)(=O)c1cc(C(=O)Nc2cc(S(=O)(=O)N3CCOCC3)ccc2N2CCCC2)ccc1F | -19.1% (inactive) |
| CCc1nn(CC(=O)N2CCN(CC)CC2)c(=O)c2cccn12 | -17.4% (inactive) |
| O=C(/C=C/c1ccc([N+](=O)[O-])o1)NNC(=O)c1ccc(F)cc1 | 2.18% (inactive) |
| COc1ccc(-c2nc3c(c(SCC(=O)Nc4ccc(C(=O)O)cc4)n2)Cc2ccccc2O3)cc1 | 9.92% (inactive) |

| Compound | activity change |
| --- | --- |
| CCCC1OC23CCCCC2C(C#N)(C#N)C1(C#N)C(=N)O3 (stereo not drawn) | 1.74% (inactive) |
| O=S(=O)(Nc1cccc2cccnc12)c1cccc2cccnc12 | -17.9% (inactive) |
| CCOC(=O)c1cc(OC(=O)c2ccccc2Cl)n(-c2ccccc2)n1 | 20.6% (inactive) |
| CCOc1nc(NCCN2CCOCC2)nc(Nc2ccc(C)cc2)n1 | 17.9% (inactive) |
| CCN(CC)S(=O)(=O)c1ccc(N2CCCC2)c(NC(=O)c2ccc([N+](=O)[O-])o2)c1 | -96.4% (active) |
| O=C(Nc1cccc(Cl)c1)c1cc(S(=O)(=O)N2CCCCC2)c[nH]1 | -28.5% (inactive) |
| O=[N+]([O-])c1ccc(S(=O)(=O)N2CCN(c3nc(-c4ccccc4)nc4ccccc34)CC2)cc1 | -1.14% (inactive) |
| COc1ccc2c(c1)CC[C@@H]1[C@@H]2CC[C@]2(C)C(=O)CC[C@@H]12 | 2.55% (inactive) |
| O=C(NCCc1ccco1)c1ccc(OCc2cn3ccccc3n2)cc1 | -6.02% (inactive) |
| O=C(NCCCN1CCOCC1)c1cn(-c2ccccc2)nc1-c1ccc(F)cc1 | -14.8% (inactive) |
| CCCNC(=O)c1onc(CSc2ccc(F)cc2)c1C(=O)NC(C)C | 23.4% (inactive) |
| Oc1ccc(Cl)cc1C1C=C(c2ccc3c(c2)OCO3)NC(c2c(F)cccc2Cl)N1 (stereo not drawn) | -23.4% (inactive) |
| c1ccc2cc3c(NCCN4CCOCC4)ccnc3cc2c1 | -97.2% (active) |
| OCCNc1ncnc2oc(-c3ccco3)c(-c3ccco3)c12 | -2.77% (inactive) |
| Cc1ccc(-c2ccc(=O)n(Cc3ccc(F)cc3Cl)n2)cc1 | -0.457% (inactive) |
| COc1ccc(S(=O)(=O)N2CCN(c3ccc(F)cc3)CC2)cc1-c1noc(C)n1 | 5.27% (inactive) |
| CCCCCCC1(C)NC(c2ccc3c(c2)OCO3)=CC(c2ccccc2O)N1 (stereo not drawn) | -22.5% (inactive) |
| CC1(C)CCc2cc(S(=O)(=O)N3CCN(c4nc(-c5cccs5)nc5ccccc45)CC3)ccc2O1 | -0.147% (inactive) |
